This is one part of a sample in which the strongest signals are shown more often than they occur.
Key:
Assay in all cases: glycan array binding signal (z-score within array); higher = stronger binding
Details in all cases: glycan notation: IUPAC condensed, linker removed
Fuc(a1-2)Gal(b1-3)GalNAc = biological target: Fuc(a1-2)Gal(b1-3)GalNAc
In short: (§1)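 Glycan array data came from 3228 arrays in the Consortium for Functional Glycomics database, and only arrays with an available protein sequence were kept. Glycan names were put into IUPAC-condensed notation, and columns mapping to the same glycan were averaged. The binding signal is a within-array Z-score, averaged across arrays of one protein sequence run at different concentrations or buffers and across linkers. A negative Z-score can be read as non-binding.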

[1] = biological target: Fuc(a1-2)Gal(b1-3)GlcNAc(b1-2)Man(a1-3)[Fuc(a1-2)Gal(b1-3)GlcNAc(b1-2)Man(a1-6)]Man(b1-4)GlcNAc(b1-4)GlcNAc
In short: as §1

[2] = biological target: Fuc(a1-2)Gal(b1-4)GlcNAc(b1-2)[Fuc(a1-2)Gal(b1-4)GlcNAc(b1-4)]Man(a1-3)[Fuc(a1-2)Gal(b1-4)GlcNAc(b1-2)Man(a1-6)]Man(b1-4)GlcNAc(b1-4)GlcNAc
In short: as §1

[3] = biological target: Fuc(a1-2)[Gal(a1-3)]Gal(b1-4)Glc
In short: as §1

[4] = biological target: Fuc(a1-2)[Gal(a1-3)]Gal(b1-4)GlcNAc(b1-2)Man(a1-3)[Fuc(a1-2)[Gal(a1-3)]Gal(b1-4)GlcNAc(b1-2)Man(a1-6)]Man(b1-4)GlcNAc(b1-4)GlcNAc
In short: as §1

[5] = biological target: Fuc(a1-2)[Gal(a1-3)]Gal(b1-4)[Fuc(a1-3)]GlcNAc
In short: as §1

[6] = biological target: Fuc(a1-2)[GalNAc(a1-3)]Gal(b1-3)GlcNAc(b1-2)Man(a1-3)[Fuc(a1-2)[GalNAc(a1-3)]Gal(b1-3)GlcNAc(b1-2)Man(a1-6)]Man(b1-4)GlcNAc(b1-4)[Fuc(a1-6)]GlcNAc
In short: as §1

[7] = biological target: Fuc(a1-2)[GalNAc(a1-3)]Gal(b1-4)GlcNAc(b1-2)Man(a1-3)[Fuc(a1-2)[GalNAc(a1-3)]Gal(b1-4)GlcNAc(b1-2)Man(a1-6)]Man(b1-4)GlcNAc(b1-4)GlcNAc
In short: as §1

[8] = biological target: Fuc(a1-2)[GalNAc(a1-3)]Gal(b1-4)GlcNAc(b1-3)Gal(b1-4)GlcNAc
In short: as §1

[9] = biological target: Fuc(a1-2)[GalNAc(a1-3)]Gal(b1-4)GlcNAc(b1-3)Gal(b1-4)GlcNAc(b1-3)Gal(b1-4)GlcNAc
In short: as §1

[10] = biological target: Fuc(a1-3)[Gal(b1-4)]GlcNAc(b1-2)Man(a1-6)[Gal(b1-4)GlcNAc(b1-2)Man(a1-3)]Man(b1-4)GlcNAc(b1-4)GlcNAc
In short: as §1

Gal(a1-3)Gal = biological target: Gal(a1-3)Gal
In short: as §1

[11] = biological target: Gal(a1-3)Gal(b1-4)[Fuc(a1-3)]GlcNAc(b1-2)Man(a1-3)[Gal(a1-3)Gal(b1-4)[Fuc(a1-3)]GlcNAc(b1-2)Man(a1-6)]Man(b1-4)GlcNAc(b1-4)GlcNAc
In short: as §1

Gal(b1-2)Gal = biological target: Gal(b1-2)Gal
In short: as §1

[12] = biological target: Gal(b1-3)GalNAc(a1-3)[Fuc(a1-2)]Gal(b1-4)GlcNAc
In short: as §1

Gal(b1-3)GlcNAc = biological target: Gal(b1-3)GlcNAc
In short: as §1

[13] = biological target: Gal(b1-3)GlcNAc(b1-2)Man(a1-3)[Gal(b1-3)GlcNAc(b1-2)Man(a1-6)]Man(b1-4)GlcNAc(b1-4)[Fuc(a1-6)]GlcNAc
In short: as §1

[14] = biological target: Gal(b1-3)GlcNAc(b1-3)Gal(b1-4)Glc
In short: as §1

[15] = biological target: Gal(b1-3)GlcNAc(b1-3)GalNAc
In short: as §1

Gal(b1-4)Gal = biological target: Gal(b1-4)Gal
In short: as §1

[16] = biological target: Gal(b1-4)GlcNAc(b1-2)Man(a1-3)[Man(a1-6)]Man(b1-4)GlcNAc(b1-4)GlcNAc
In short: as §1

[17] = biological target: Gal(b1-4)GlcNAc(b1-2)[Gal(b1-4)GlcNAc(b1-6)]Man(a1-6)[GlcNAc(b1-4)][Gal(b1-4)GlcNAc(b1-2)Man(a1-3)]Man(b1-4)GlcNAc(b1-4)GlcNAc
In short: as §1

[18] = biological target: Gal(b1-4)GlcNAc(b1-3)Gal(b1-3)GlcNAc
In short: as §1

[19] = biological target: Gal(b1-4)GlcNAc(b1-3)Gal(b1-4)Glc
In short: as §1

Gal3S6S(b1-4)GlcNAc6S = biological target: Gal3S6S(b1-4)GlcNAc6S
In short: as §1

Gal6S(b1-4)Glc6S = biological target: Gal6S(b1-4)Glc6S
In short: as §1

Gal6S(b1-4)GlcNAc = biological target: Gal6S(b1-4)GlcNAc
In short: as §1

GalNAc6S(b1-4)GlcNAc = biological target: GalNAc6S(b1-4)GlcNAc
In short: as §1

[20] = biological target: Glc(a1-6)Glc(a1-6)Glc(a1-6)Glc
In short: as §1

Glc(b1-4)Glc = biological target: Glc(b1-4)Glc
In short: as §1

Glc(b1-6)Glc = biological target: Glc(b1-6)Glc
In short: as §1

GlcA(b1-3)Gal = biological target: GlcA(b1-3)Gal
In short: as §1

[21] = biological target: GlcNAc(b1-3)[GlcNAc(b1-4)][GlcNAc(b1-6)]GlcNAc
In short: as §1

[22] = biological target: GlcNAc6S(b1-3)Gal(b1-4)GlcNAc
In short: as §1

[23] = biological target: Man(a1-3)[Man(a1-6)]Man(a1-6)[Man(a1-2)Man(a1-3)]Man(b1-4)GlcNAc(b1-4)GlcNAc
In short: as §1

[24] = biological target: Man(a1-3)[Man(a1-6)]Man(a1-6)[Man(a1-3)]Man
In short: as §1

[25] = biological target: Man(a1-3)[Man(a1-6)]Man(a1-6)[Man(a1-3)]Man(b1-4)GlcNAc(b1-4)GlcNAc
In short: as §1

[26] = biological target: Neu5Ac(a2-3)Gal(b1-3)GlcNAc6S
In short: as §1

[27] = biological target: Neu5Ac(a2-3)Gal(b1-4)GlcNAc(b1-2)Man(a1-3)[GlcNAc(b1-2)Man(b1-4)GlcNAc(b1-2)Man(a1-6)]Man(b1-4)GlcNAc(b1-4)GlcNAc
In short: as §1

[28] = biological target: Neu5Ac(a2-3)Gal(b1-4)GlcNAc(b1-2)Man(a1-3)[Neu5Ac(a2-6)Gal(b1-4)GlcNAc(b1-2)Man(a1-6)]Man(b1-4)GlcNAc(b1-4)GlcNAc
In short: as §1

[29] = biological target: Neu5Ac(a2-3)Gal(b1-4)GlcNAc(b1-3)Gal(b1-4)GlcNAc
In short: as §1

[30] = biological target: Neu5Ac(a2-3)Gal(b1-4)[Fuc(a1-3)]GlcNAc(b1-3)Gal
In short: as §1

[31] = biological target: Neu5Ac(a2-3)Gal(b1-4)[Fuc(a1-3)]GlcNAc6S
In short: as §1

Neu5Ac(a2-3)GalNAc = biological target: Neu5Ac(a2-3)GalNAc
In short: as §1

[32] = biological target: Neu5Ac(a2-6)Gal(b1-4)GlcNAc(b1-2)Man(a1-3)[Gal(b1-4)GlcNAc(b1-2)Man(a1-6)]Man(b1-4)GlcNAc(b1-4)GlcNAc
In short: as §1

[33] = biological target: Neu5Ac(a2-8)Neu5Ac(a2-8)Neu5Ac(a2-3)[GalNAc(b1-4)]Gal(b1-4)Glc
In short: as §1

[34] = biological target: Neu5Gc(a2-3)Gal(b1-3)[Fuc(a1-4)]GlcNAc
In short: as §1

[35] = biological target: Neu5Gc(b2-6)Gal(b1-4)GlcNAc
In short: as §1

B1: Gal 8 (Homo sapiens), O00214_1 (protein)
chain: MMLSLNNLQNIIYNPVIPFVGTIPDQLDPGTLIVIRGHVPSDADRFQVDLQNGSSMKPRADVAFHFNPRFKRAGCIVCNTLINEKWGREEITYDTPFKREKSFEIVIMVLKDKFQVAVNGKHTLLYGHRIGPEKIDTLGIYGKVNIHSIGFSFSSDLQSTQASSLELTEISRENVPKSGTPQLRLPFAARLNTPMGPGRTVVVKGEVNANAKSFNVDLLAGKSKDIALHLNPRLNIKAFVRNSFLQESWGEEERNITSFPFSPGMYFEMIIYCDVREFKVAVNGVHSLEYKHRFKELSSIDTLEINGDIHLLEVRSW
Fuc(a1-2)Gal(b1-3)GalNAc
  glycan array binding signal (z-score): -0.23
[1]
  glycan array binding signal (z-score): 0.466
[2]
  glycan array binding signal (z-score): -1.24
[3]
  glycan array binding signal (z-score): 3.1
[4]
  glycan array binding signal (z-score): 2.33
[5]
  glycan array binding signal (z-score): -0.143
[6]
  glycan array binding signal (z-score): 1.73
[7]
  glycan array binding signal (z-score): 2.14
[8]
  glycan array binding signal (z-score): 2.58
[9]
  glycan array binding signal (z-score): 2.31
[10]
  glycan array binding signal (z-score): -0.273
Gal(a1-3)Gal
  glycan array binding signal (z-score): -0.252
[11]
  glycan array binding signal (z-score): -0.137
Gal(b1-2)Gal
  glycan array binding signal (z-score): -0.201
[12]
  glycan array binding signal (z-score): 2.17
Gal(b1-3)GlcNAc
  glycan array binding signal (z-score): -0.167
[13]
  glycan array binding signal (z-score): -0.63
[14]
  glycan array binding signal (z-score): 0.084
[15]
  glycan array binding signal (z-score): -0.235
Gal(b1-4)Gal
  glycan array binding signal (z-score): -0.099
[16]
  glycan array binding signal (z-score): 0.003
[17]
  glycan array binding signal (z-score): -0.251
[18]
  glycan array binding signal (z-score): 1.38
[19]
  glycan array binding signal (z-score): 2.32
Gal3S6S(b1-4)GlcNAc6S
  glycan array binding signal (z-score): -0.201
Gal6S(b1-4)Glc6S
  glycan array binding signal (z-score): -0.094
Gal6S(b1-4)GlcNAc
  glycan array binding signal (z-score): -0.172
GalNAc6S(b1-4)GlcNAc
  glycan array binding signal (z-score): -0.215
[20]
  glycan array binding signal (z-score): -0.23
Glc(b1-4)Glc
  glycan array binding signal (z-score): 0.078
Glc(b1-6)Glc
  glycan array binding signal (z-score): -0.234
GlcA(b1-3)Gal
  glycan array binding signal (z-score): -0.219
[21]
  glycan array binding signal (z-score): -0.227
[22]
  glycan array binding signal (z-score): -0.585
[23]
  glycan array binding signal (z-score): 2.31
[24]
  glycan array binding signal (z-score): -0.195
[25]
  glycan array binding signal (z-score): -0.16
[26]
  glycan array binding signal (z-score): 2.19
[27]
  glycan array binding signal (z-score): -0.189
[28]
  glycan array binding signal (z-score): -0.225
[29]
  glycan array binding signal (z-score): -0.244
[30]
  glycan array binding signal (z-score): -0.243
[31]
  glycan array binding signal (z-score): -0.235
Neu5Ac(a2-3)GalNAc
  glycan array binding signal (z-score): -0.201
[32]
  glycan array binding signal (z-score): -0.254
[33]
  glycan array binding signal (z-score): 0.35
[34]
  glycan array binding signal (z-score): -0.233
[35]
  glycan array binding signal (z-score): -0.219

From the supplement of paper PMC8728848
